Inconclusive results are not listed. Activity calls are given as the source filed them. Calls follow the shape of the dose curve; as a rule, active = well fitted curve in the direction sought with a large enough effect; inconclusive = small, poorly fitted or top-dose-only effect, or effect the other way, or another doubt; inactive = no such curve, though single readings can be large or run the other way.
Molecular target: Alpha-galactosidase A (Homo sapiens) (UniProt P06280)
Assay: Confirmation of Inhibitors of Human alpha-Galactosidase Using Spleen Homogenate
Conditions: alpha-galactosidase enzyme activity; series mostly up to 56.2 µM
Excerpt: NIH Chemical Genomics Center [NCGC]
NIH Molecular Libraries Probe Production Centers Network [MLPCN]
Assay Submitter (PI): Wei Zheng
Alpha-galactosidase is a homodimeric glycoprotein that hydrolyzes the terminal alpha-galactosyl moieties from glycolipids and glycoproteins. Deficiency of this enzyme results in Fabry Disease with progressive accumulation of globotriaosylceramide and other glycosphingolipids in vascular endothelial cells that causes renal failure, myocardial infarction and stroke, and premature death in patients. It has been reported that the improper folding and trafficking of alpha-galactosidase resulting from genetic mutations may account for a significant number of Fabry patients. […] We optimized this alpha-galactosidase assay in 1536-well plate format for identification of novel small molecule inhibitors or activators with structures other than the sugar analogs in order to develop new pharmacological chaperones. In particular, this assay is directed towards discovering compounds active in more natural setting, tissue homogenate, that may have been missed by screens of the purified enzyme under more stringent conditions. This assay attempted to confirm hits from the primary screening.
NCGC Assay Protocol Summary:
This is a fluorogenic enzyme assay with 4-methylumbelliferyl-alpha-D-galactopyranoside as the substrate and human spleen homogenate containing alpha-galactosidase as the enzyme preparation. Upon hydrolysis of this fluorogenic substrate, the resulting product, 4-methylumbelliferone (which excites at 365 nm and emits at 440 nm) can be detected by a fluorescence plate reader. Data were normalized to the controls for basal activity (without enzyme) and 100% activity (with enzyme). The AC50 values were determined from concentration-response data modeled with the standard Hill equation.
Assay buffer: 50 mM citric acid (titrated with potassium phosphate to pH 5.0), 0.01% Tween-20 (pH 5.0 is an optimal condition for this enzyme assay)
1536-well assay protocol for the alpha-galactosidase from human spleen homogenate:
(1) Add 2 ul/well spleen homogenate (1 ug)
(2) Add 23 nL compounds in DMSO solution. The final titration was 0.5 nM to 58 uM.
(3) Add 2 ul of substrate (1 mM final)
(4) Incubate at 37C for 40 min
(5) Add 2 ul stop solution (1M NaOH and 1M Glycine mixture, pH 10)
(6) Detect the assay plate in a ViewLux plate reader (PerkinElmer) with Ex=365 nm and Em=440nm.
Keywords: Alpha-galactosidase, Fabry Disease, pharmacological chaperone, chaperone therapy, high throughput screening, alpha- galactosidase inhibitor, MLSMR, MLSCN, NIH Roadmap, qHTS and NCGC

Alpha-galactosidase A (Homo sapiens), sequence (P06280 32-429 limits assumed): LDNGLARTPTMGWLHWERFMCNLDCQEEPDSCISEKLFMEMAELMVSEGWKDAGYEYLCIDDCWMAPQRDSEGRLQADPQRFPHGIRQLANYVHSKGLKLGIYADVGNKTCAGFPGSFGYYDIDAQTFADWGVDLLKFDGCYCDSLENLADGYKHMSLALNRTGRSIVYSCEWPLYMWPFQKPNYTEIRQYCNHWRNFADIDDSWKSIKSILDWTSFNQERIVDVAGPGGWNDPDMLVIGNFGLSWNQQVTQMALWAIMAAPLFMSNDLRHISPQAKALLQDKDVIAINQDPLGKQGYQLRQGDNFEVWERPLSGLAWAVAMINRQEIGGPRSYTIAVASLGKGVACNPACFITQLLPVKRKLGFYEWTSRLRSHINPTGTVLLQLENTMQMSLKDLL

outcome, inactive:
COc1cccc2cc(-c3nc(-c4ccc(C)cc4)c(C)s3)c(=O)oc12, CN1CC=C2C(C#N)=C(N)C(C#N)(C#N)[C@H](c3cccc(Cl)c3)C2C1 (stereo not given in full), COc1ccc(/C=C/c2nnc(NC(=O)COc3ccc(Cl)cc3)s2)cc1, COc1cc(CNc2ccc(N3CCOCC3)cc2)cc(Br)c1OC, COc1cccc2cc(-c3nc(-c4ccccc4)c(C)s3)c(=O)oc12, CNC(=S)/N=C(\Nc1ccc(C)cc1)c1ccccc1, CCOC(=O)CCc1cccc2c1CCC2=O, CC1CC(C)CN(CC(=O)N2c3ccccc3CCc3ccccc32)C1 (stereo not given), N#Cc1c(-c2ccc(F)cc2)cc(-c2cccnc2)nc1N, OCC(CO)NC1C[C@](O)(CO)[C@@H](O)[C@H](O)[C@H]1O (stereo not given in full), O=S(=O)(c1ccc(O)cc1)N1CCOCC1, CC(C)Cn1c(SCC(=O)N2CCN(S(=O)(=O)c3ccccc3)CC2)nc2ccccc21, COc1ccc(-c2cc(=O)c(C(=O)c3ccc(C)cc3)n[nH]2)cc1, COc1ccc(Cc2nnc(NC(=O)CSc3ccc(Cl)cc3)s2)cc1, N#Cc1cccc(S(=O)(=O)N2CCOCC2)c1, O=S(=O)(c1ccccc1F)N1CCOCC1, O=c1[nH]c2ccccc2nc1/C=C/c1ccc2c(c1)OCO2, COc1cc(CN2CCC(CO)(Cc3cccc(C(F)(F)F)c3)CC2)ccc1F, O=S(=O)(c1ccccc1)N1CCN(c2ccccc2)CC1, O=[N+]([O-])c1ccccc1Nc1ccc(O)cc1, CCNc1sc(C(=O)c2cccs2)c(N)c1-c1nc2ccccc2s1, O=S(=O)(c1ccccc1)N1CCNCC1, O=C(CC(c1ccccc1)c1cc(Br)ccc1O)NCCN1CCOCC1 (stereo not given), CC(C)C[C@H](NC(=O)c1nc[nH]c1C(=O)N[C@@H](CC(C)C)C(=O)OC(C)(C)C)C(=O)OCc1ccccc1, CCC1c2ccc(C)n2CCN1C(=O)Nc1ccccc1C(=O)OC (stereo not given), Cc1sc(-c2cc3c(ccc4ccccc43)oc2=O)nc1-c1ccccc1, COc1ccccc1CNc1ccc(N2CCOCC2)c(C(=O)O)c1, Cc1c(C#N)c(N)nc2c3c(sc12)NC(=O)CC3c1ccc(Cl)cc1 (stereo not given), CCCC1(C)Nc2ccccc2-c2nc3ccccc3n21 (stereo not given), Cc1ccc(-c2cc(C(=O)N/N=C/c3c(C)nn(-c4ccccc4)c3C)n[nH]2)s1, COc1ccccc1CCNC(=O)C1CCC(=O)N(C2CC2)C1 (stereo not given), Cc1ccc(N2CC(C(=O)NCc3ccc(C)n3C)CC2=O)cc1 (stereo not given), N=c1sccn1CC(=O)Nc1cc(S(=O)(=O)N2CCCC2)ccc1Cl, O=c1oc2ccc3ccccc3c2cc1-c1nc(CCCBr)cs1, CC1CCc2nc(-c3cc4ccc(O)cc4oc3=O)sc2C1 (stereo not given), Cc1sc(-c2cc3ccccc3oc2=O)nc1-c1ccc(Cl)cc1, CC(=O)c1ccc(NC(=O)COc2ccccc2-c2nc(C)no2)cc1, Cc1[nH]n(C(N)=S)c(=O)c1N=Nc1ccc2ccccc2c1, CCS(=O)(=O)N1Cc2ccccc2CC1C(=O)Nc1ccc(NC(C)=O)cc1 (stereo not given), CC(=O)c1ccc(S(=O)(=O)N2CCOCC2)cc1

Reference: PubChem BioAssay AID2108 (National Center for Advancing Translational Sciences (NCATS), 2009)
